Source: PubChem BioAssay (NCI)
Compounds without any hit were thinned out: in the full panel of roughly 83,000, 20% have a hit.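 Assay: single dose, 48 h. Readout: percent growth (0 = no net growth; negative = cell death). Active: <10.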 Unmarked numbers belong to inactive results. Activity calls are given as the source filed them.

Tests used:
Experiment in all cases: NCI-60 one-dose screen, 48 h (100 = growth as untreated, 0 = no growth, -100 = all killed)
Conditions in all cases: 10 µM unless noted
[1] = test system: T-47D breast
[2] = test system: BT-549 breast
[3] = test system: MDA-MB-435 melanoma
[4] = test system: SW-620 colon
[5] = test system: MCF7 breast
[6] = test system: HCT-116 colon
[7] = test system: HCC-2998 colon
[8] = test system: KM12 colon

SMILES	growth [1]	growth [2]	growth [3]	growth [4]	growth [5]	growth [6]	growth [7]	growth [8]
c1ccc(-c2oc(-c3ccccc3)c3ccccc23)cc1	101%	96.5%	107%	109%	122%	108%	107%	105%
COc1cnc2c(c1)C(=O)c1c-2n(CCCN2CCNCC2)c(=O)c2cc(F)ccc12	9.02% (active)	4.74% (active)	-41.3% (active)	-53.7% (active)	11.7%	-82.5% (active)	2.69% (active)	-13.1% (active)
COc1ccc(/C=C/C(=O)c2cccc(NS(C)(=O)=O)c2)cc1	70.6%	105%	90%	50.5%	50.4%	21%	111%	38.5%
O=C(/C=C/c1cccc(O)c1)c1cccc(-n2cc(-c3ccccc3)[nH]c2=O)c1	21.1%	7.56% (active)	33.8%	-32.1% (active)	6.52% (active)	-67.7% (active)	-44.2% (active)	-73.3% (active)
COC(=O)CC1=C(c2ccc([N+](=O)[O-])cc2)CCC1=O	101%	110%	105%	101%	104%	112%	109%	107%
CC1=C([Se]CC(OC(=O)[C@@H](CSSC(C)(C)C)NC(=O)C(C)(C)C)C(=O)NCCCCCC(=O)OCc2ccccc2)C(=O)c2ccccc2C1=O (stereo partly drawn)	17.9%	-64.2% (active)	14.2%	9.84% (active)	30.3%	-18% (active)	-63.9% (active)	6.76% (active)
COc1cc(C(=O)c2cc3c(cc2C)OCO3)cc(OC)c1OC	58.2%	68.3%	-49% (active)	25.6%	13.6%	15.9%	10.1%	16.5%
Cc1sc2nc(N3CCCCC3)[nH]c(=O)c2c1C	84.2%	99.1%	103%	96.2%	96.1%	93.2%	98%	102%
C[C@H]1C(=O)N2c3ccccc3[C@@]3(O)C[C@@H](n4cnc5ccccc5c4=O)C(=O)N1[C@@H]23	99.1%	103%	109%	107%	98.9%	93.8%	98.5%	113%
COc1cc(/C=N/NC(=O)c2ccc(C(F)(F)F)nc2Nc2ccc(Cl)cc2C)ccc1O	33.7%	16%	39.2%	26.2%	27.8%	11.3%	42.8%	24.5%
Cc1ccc2nc3c(n2c1)C(=O)C(=O)c1ccccc1-3	-44.1% (active)	-96.4% (active)	-69.6% (active)	-80.5% (active)	-64.1% (active)	-50.4% (active)	-54% (active)	-26.6% (active)
Nc1nc(Nc2ccccc2SSc2ccccc2Nc2nc(N)nc(C(Cl)(Cl)Cl)n2)nc(C(Cl)(Cl)Cl)n1	15.7%	54.2%	82.9%	68.1%	75.7%	45.8%	111%	43.4%
COc1ccc2c(c1)sc1nc(-c3ccc(Br)cc3)cn12	85%	120%	103%	101%	80.4%	92.4%	115%	102%
COc1cc(C2CC(C3C(=O)N(C)C(=O)N(C)C3=O)=NN2c2cc(Cl)cc(Cl)c2)cc(OC)c1OC (stereo not drawn)	79.4%	99.2%	98%	94.7%	90.4%	87.3%	87.7%	91.8%
Cc1ccc(C2=NNC(c3sc(Cl)nc3Cl)C2)cc1 (stereo not drawn)	56.1%	98%	104%	72.1%	65.9%	74.7%	92.8%	99.5%
C[C@H](C(=O)N[C@@H](Cc1ccc(-c2ccccc2)cc1)C(=O)NC1CC(C)(C)N(C)C(C)(C)C1)c1ccc(-c2ccccc2)c(F)c1	-52.7% (active)	-82.5% (active)	-84.9% (active)	-76.8% (active)	-79.6% (active)	-87.6% (active)	-86.8% (active)	-78.6% (active)

SMILES	growth [1]	growth [2]	growth [3]	growth [4]	growth [5]	growth [6]	growth [7]	growth [8]
N#Cc1c(-c2ccc(F)cc2)n2c(nc1=O)SC(=O)C2=O	114%	99.1%	96.5%	103%	89.4%	102%	102%	104%
CC(C)N(Cc1ccccc1)c1c(Cl)ssc1=O	98.9%	90.9%	108%	110%	101%	99.9%	113%	106%
CN1CCN(CCCOc2ccc3ncnc(Nc4ccc(OCc5cccc(F)c5)c(Cl)c4)c3c2)CC1	-15.6% (active)	72%	-88.4% (active)	-78.7% (active)	-69.2% (active)	-87.9% (active)	-80.9% (active)	-56% (active)
Cc1cc(-c2ccccc2)cc(C)n1	114%	113%	105%	109%	93.5%	104%	107%	112%
Nc1ccc(Oc2c(F)c(F)c(Oc3ccc(N)cc3)c(F)c2F)cc1	91.8%	108%	104%	102%	129%	81.5%	73.1%	110%
CC(C)Cn1cnc2c(NCn3nc(-c4cc(Cl)cc(Cl)c4Cl)n(/N=C/c4ccc(Cl)cc4)c3=S)nc3ccccc3c21	71.3%	92.3%	110%	98.5%	97.2%	66.1%	80.6%	96.6%
Clc1ccc(C2c3ccccc3-c3nccn32)c(Cl)c1 (stereo not drawn)	56.2%	83.8%	89.6%	85.4%	80.5%	49%	99%	79.2%
O=C(Nc1ccc(Cl)cc1)Nc1ccccc1CNc1nc(Nc2ccc(OCCN3CCCC3)cc2)ncc1Cl	105%	77.6%	-28.9% (active)	-14.9% (active)	-10.5% (active)	-28.7% (active)	-21.1% (active)	11.3%
CSc1nc2nc3c(c(-c4ccc(C)cc4)c2c(=O)[nH]1)CN(C)C/C3=C\c1ccc(C)cc1	103%	114%	91.8%	103%	87%	101%	96.5%	101%
CCc1ccc(-c2nc(SCC(=O)NC3CCCCC3)n[nH]2)cc1	81.7%	84.6%	59.2%	80.5%	88.8%	74.2%	76.3%	82.2%
CCCCCCCCCCOC(C)=O	100%	118%	106%	106%	93.6%	112%	109%	113%
O=C(COc1ccc(/C=C2\Oc3ccc4ccccc4c3C2=O)cc1)c1ccc([N+](=O)[O-])cc1	73.1%	9.91% (active)	104%	98.5%	15.6%	74.1%	95.5%	93.5%
CCN(CC)CCNCC(=O)Oc1ccc(/C=C/C(=O)CC(=O)/C=C/c2ccc(OC(=O)CNCCN(CC)CC)c(OC)c2)cc1OC	26.6%	-49.4% (active)	-30% (active)	-26.5% (active)	11.6%	-9.15% (active)	-24.9% (active)	-19.5% (active)
CN[C@@H]1C(OC2[C@H](O[C@H]3[C@H](O)[C@@H](O)[C@H](N=C(N)N)[C@@H](O)[C@@H]3N=C(N)N)OC(C)[C@]2(O)CO)OC(CO)C(O)C1O (stereo partly drawn)	111%	112%	102%	104%	111%	105%	97.5%	110%
O=C(N/N=C/c1cccc([N+](=O)[O-])c1)c1ccc(Br)o1	83.4%	103%	106%	116%	78.1%	100%	87.2%	109%
